From PubChem BioAssay
An excerpt weighted towards active compounds, which were near 2.4% of everything screened.
D2 antagonist – antagonizes the human D2 dopamine receptor; P14416; HEK293 TREx D2 cells, calcium flux, dopamine EC80; inhibition, % at 10 µM; hit rate 2% among 340,000; AID 485344; in the data active means inhibition above about 30%; inactive means below that, where a call was filed; further: 0% is about no effect
Target sequence (P14416 whole entry, looked up): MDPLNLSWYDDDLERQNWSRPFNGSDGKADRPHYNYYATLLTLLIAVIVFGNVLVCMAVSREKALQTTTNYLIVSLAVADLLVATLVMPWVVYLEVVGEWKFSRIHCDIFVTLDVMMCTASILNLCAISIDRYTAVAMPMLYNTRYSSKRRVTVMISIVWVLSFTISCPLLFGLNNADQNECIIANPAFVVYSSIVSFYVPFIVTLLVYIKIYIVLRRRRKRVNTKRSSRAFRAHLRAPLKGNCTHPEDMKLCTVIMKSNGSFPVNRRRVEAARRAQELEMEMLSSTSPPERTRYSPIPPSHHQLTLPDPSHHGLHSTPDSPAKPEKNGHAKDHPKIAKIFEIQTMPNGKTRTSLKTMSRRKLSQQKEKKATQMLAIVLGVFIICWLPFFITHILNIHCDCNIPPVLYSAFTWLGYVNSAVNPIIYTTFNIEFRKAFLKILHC
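Compounds are added to dye-loaded, induced HEK293 T-REx cells coupled to calcium release via D2; after a 3 min kinetic read an EC80 dopamine stimulus is given and fluorescence is recorded for 3 more min.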
D2 PAM-1 – positive allosteric modulators of human D2 dopamine receptor; P14416; DiscoveRx D2 beta-arrestin cells, luminescence, 90 min; 100% = 57 uM dopamine signal; potentiation, % (test concentration not listed); hit rate 0.23% among 360,000; AID 624464; in the data active means potentiation above about 50%; inconclusive means mostly about 30% to 49%
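PathHunter D2 cells, attached overnight at 37 deg C, received compound in DMSO plus dopamine at EC20 (50 nM final) for 90 min at 37 deg C. Beta-arrestin recruitment was read as luminescence after 1 h with detection reagent at ambient temperature.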
D2 ag-1 – D2 dopamine receptor (human) agonism; HEK293 T-REx D2 cells, calcium flux agonist mode; activation, % at 2 µM; hit rate 0.53% among 340,000;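 active means activation over 3 SD above normal in the single-dose calcium agonist read, cut at about 30% in these data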; further: 0% is about no effect
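HEK293 Trex D2 cells, tetracycline-induced, o/n 30 C 5% CO2; no-wash Ca dye, RT 30–90 min; 10-cycle baseline, 23 nl cpd added, kinetic Ca read 180 s; agonist hits = positive Ca response.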
D2 PAM-2 – D2 dopamine receptor (human) potentiation. hit rate 0.34% among 340,000. HEK293 T-REx D2, calcium flux, EC20 dopamine potentiation. AID 485347. potentiation, % at 10 µM;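 active means potentiation over 3 SD above the plate norm, cut at about 30% in these data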; further: 0% is about no effect
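Potentiation of an EC20 dopamine calcium response measured kinetically over 180 s, after a preceding 180 s compound-only read flagging agonists. Cells: inducible Hek293 Trex D2 line, 4000/well, cultured overnight at 30 C before dye loading.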
D2 ag-2 – activates the human D2 dopamine receptor. hit rate 0.084% among 360,000. DiscoveRx PathHunter D2 beta-arrestin, luminescence, 90 min; 100% = 57 uM dopamine signal. activation, % (test concentration not listed); in the data active means activation above about 40%; inconclusive means between about 15% and that limit
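DiscoveRx PathHunter D2 beta-arrestin cells (2,100/well) attached overnight, then compound-stimulated 90 min at 37 C in HBSS/10 mM HEPES/0.1% Tween-20 buffer; beta-galactosidase complementation read by luminescence after 1 h at ambient temperature. Dopamine 57 uM final (EC100) as control.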
* marks the source's active call; other numbers are inactive results; ? = inconclusive; . = no result given.

SMILES	D2 antagonist	D2 PAM-1	D2 ag-1	D2 PAM-2	D2 ag-2
Cc1cccc(N2CCN(C(=O)Cc3ccccc3[N+](=O)[O-])CC2)c1C	-6.1	-25.1	0.1	-3.4	-2.2
CCOc1ccccc1-n1nnc(-c2nsc(NC(=O)c3ccc(C)cc3)n2)c1C	.	.	-0.1	0.0	.
Cc1ccc(N2CCN(CCCCN3C(=O)C4CCCN4C3=O)CC2)cc1 (configuration not stated)	.	-23.7	.	-28.5	-1.2
CC(Cc1ccc(Cl)cc1)N1CCC(n2nccc2NC(=O)C2CCCC2)CC1 (configuration not stated)	31.1*	-6.8	1.4	-13.9	-1.3
COc1ccccc1/C=N\Nc1cn[nH]c(=O)c1Cl	30.1*	-2.5	-1.6	-0.4	0.3
CC(C)Cc1cc(CN2CCCC(CO)(Cc3cccc(Cl)c3)C2)[nH]n1 (configuration not stated)	53.5*	-13.2	0.7	-27.8	-3.9
Cc1nc2oc3ccccc3c(=O)c2c(=O)n1Cc1ccccc1	31.1*	-3.6	0.8	-8.6	-1.3
O=[N+]([O-])c1ncccc1OCc1ccccc1Br	34.3*	-4.5	-0.5	-11.3	-3.8
O=C(N1CCOCC1)N1CCC(n2nnc3cc(F)ccc32)CC1	.	-23.5	.	0.8	-1.6
Clc1ccc2oc(-c3ccccn3)nc2c1	-12.2	3.8	1.1	4.2	-0.2
CC(C)c1ccc(N=c2c([N+](=O)[O-])nn(-c3ccc4c(c3)OCCO4)n2O)cc1	-13.5	71.5*	0.1	-2.7	5.9
O=C(CN(CCN1CCOCC1)C(=O)Cn1nnc(-c2ccc(F)cc2)n1)NC1CCCCC1	70.6*	-6.2	0.7	6.0	-4.0
CCc1ccc(NS(=O)(=O)c2cc(Br)cc3c2N(C(C)=O)CC3)cc1	.	.	0.6	.	.
Cc1ccccc1CN1CCN(CC2CC3C=CC2C3)CC1 (configuration not stated)	18.8	-28.6	-0.8	-23.8	-3.2
Cc1ccc(C)c(S(=O)(=O)c2nnn3c2nc(NCc2ccc4c(c2)OCO4)c2sccc23)c1	.	.	-0.1	4.2	.
Cc1cccc(N2CCN(CCNC(=O)Nc3ccc(Cl)cc3)CC2)c1C	.	.	.	-24.2	.
CC1(c2ccc3noc(-c4ccccc4)c3c2)OCCO1	-12.4	58.4*	-0.5	15.8	14.4
COc1ccccc1C1C(C(C)=O)=C(C)N=c2s/c(=C\c3cc(OC)c(OC)c(OC)c3)c(=O)n21 (configuration not stated)	3.5	16.1	0.8	31.7*	2.2
CN(C)C1=NC[C@H](Cc2ccccc2)N1CCc1cccc(F)c1	0.5	-20.5	0.1	4.0	-4.4
O=C(N/N=C/c1cccnc1)C1CCCCC1	-19.0	-5.6	0.4	32.0*	0.4
CC(=O)c1cccc(NC(=O)C(C)OC(=O)CCN=C2NS(=O)(=O)c3ccccc32)c1 (configuration not stated)	0.9	-34.6	0.0	1.6	-5.7
Cc1nn(CC(=O)NCCCc2ccccc2)c(=O)c2cc3occc3n12	32.4*	-6.9	0.0	-12.0	2.7
COc1ccc(C)cc1S(=O)(=O)N1CCN(c2cccc(Cl)c2)CC1	.	.	.	-4.8	.
NS(=O)(=O)c1cccc(NC(=O)COC(=O)CCc2ccccc2)c1	10.2	-2.3	-1.7	2.8	2.2
CCC(C)(C)n1nnnc1C(c1ccccn1)N1CCCCC1 (configuration not stated)	51.8*	-7.1	0.4	-6.1	-0.4
SMILES	D2 antagonist	D2 PAM-1	D2 ag-1	D2 PAM-2	D2 ag-2
OC(COCc1cccs1)CN1CCCCCC1 (configuration not stated)	-2.8	-28.3	-0.6	29.7	1.2
Cc1cc(C)cc(NC(=S)N(CCCN2CCN(C)CC2)Cc2cccs2)c1	0.6	0.5	0.5	.	0.5
COC(=O)c1c(NC(=O)c2ccco2)sc(C(=O)N(C)C)c1C	-20.7	-12.4	0.7	77.3*	-3.4
CCCCCCSc1ccc(-c2nc3ccc(C)cn3c2NCc2ccccc2)cc1	34.2*	-4.5	0.2	-5.9	-1.8
CCC(C)Oc1cccc(C(=O)Nc2ccccc2N2CCOCC2)c1 (configuration not stated)	-1.9	-0.9	0.3	2.7	0.5
COc1ccc(Cn2c(C)nc3oc4cc(OC)ccc4c(=O)c3c2=O)cc1	71.7*	-37.7	-0.4	-10.7	-5.8
CCC(NC(=O)c1ccc([N+](=O)[O-])cc1[N+](=O)[O-])c1ccccc1 (configuration not stated)	-2.4	73.5*	0.6	7.2	10.5
